# According to PubChem BioAssay (NCATS):
# Results filed as inconclusive are left out. Unmarked numbers belong to inactive results. The call rests on the fitted dose curve; in most records, active means well fitted inhibition curve with a large enough effect; inconclusive means small, poorly fitted or top-dose-only effect; inactive means flat fitted curve, though single readings scatter.
# Molecular target: Calcium and integrin-binding protein 1 (Homo sapiens) (UniProt Q99828)
# Assay: Primary qHTS for Identification of Calcium Integrin Binding Protein 1 (CIB1) Competitor (AID 1508620); further: top concentration of the series differs between compounds
# Conditions: CIB1-GST / FITC-alphaIIb peptide fluorescence polarization; series mostly up to 57.7 µM; activity change, negative = inhibition: at the top concentration
# How it was run: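 Fluorescence polarization competition: GST-tagged CIB1 (1 uM final) preincubated with compound 15 min at room temperature, then FITC-labelled alphaIIb peptide (100 nM final) added. After 15 min at room temperature, polarization read at Ex 480/Em 540.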
# On the % scale 0 is the no-effect control and ±100 the full control effect.
# Calcium and integrin-binding protein 1 (Homo sapiens), sequence (Q99828 whole entry, looked up): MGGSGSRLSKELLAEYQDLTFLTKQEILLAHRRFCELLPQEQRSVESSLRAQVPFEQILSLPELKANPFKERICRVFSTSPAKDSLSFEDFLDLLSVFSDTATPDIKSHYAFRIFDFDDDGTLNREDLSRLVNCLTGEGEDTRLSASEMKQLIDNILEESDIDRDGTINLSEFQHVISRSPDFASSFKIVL
row,SMILES,"activity change, negative = inhibition"
1,CC1(C)CC[C@]2(C(=O)O)CC[C@]3(C)C(=CCC4[C@@]5(C)CC[C@H](O[C@H]6O[C@H](C(=O)O)[C@@H](O)[C@H](O[C@@H]7O[C@H](CO)[C@H](O)[C@H](O)[C@H]7O)[C@H]6O)C(C)(C)C5CC[C@]43C)[C@@H]2C1 (some centres undefined),-1.9% [at 30.2 µM]
2,C=C1CC[C@@]2(OC1)O[C@H]1CC3[C@@H]4CC=C5C[C@H](O[C@H]6OC[C@@H](O)C(O)[C@@H]6O[C@@H]6O[C@@H](C)[C@H](O)[C@@H](O[C@@H]7O[C@H](CO)[C@@H](O)[C@H](O)[C@H]7O)[C@H]6O)C[C@@H](O)[C@]5(C)C4CC[C@]3(C)[C@H]1[C@@H]2C (some centres undefined),0.758% [at 30.2 µM]
3,C/C=C/C=C/C(=O)OC1CC/C=C/C(O)C(O)C(CCC)OC1=O (centres undefined),2.99%
4,COC(=O)[C@@H](NC(=O)[C@H](CC(C)C)NC(=O)N(Cc1ccccc1)C[C@@H](O)[C@H](Cc1ccccc1)NC(=O)OC(C)(C)C)C(C)C,5.04% [at 30.2 µM]
5,COc1c2cc(c(O)c1OC)CCCCC(O)CCc1ccc(O)c-2c1 (centres undefined),-8.66%
6,COc1cc(O)cc2c1C(=O)OC(C)CCCCCCC2 (centres undefined),-1.17% [at 114 µM]
7,Cc1c(-c2ccc3c(c2)OCO3)oc2ccc(C(O)C(C)O)cc12 (centres undefined),1.39%
8,CC(=O)O[C@@H]1CC2C(C)(C)C(=O)C=C[C@]2(C)C2CC[C@]3(C)C(=CC(=O)[C@@H]3c3ccoc3)[C@@]21C (some centres undefined),4.58%
9,C=C1Cc2c(Cl)cc3[nH]c4c5c3c2[C@@]2(O)[C@@H]1C[C@@H]2C(C)(C)O[C@H]5C1CC[C@@]2(O)[C@@]35O[C@@H]3[C@H]3OC(C)(C)[C@H]3O[C@H]5CC[C@]2(C)[C@@]41C (some centres undefined),3.88% [at 30.2 µM]
10,C/C=C(\C)C(=O)OC1CC2C(CC=C3CC(OC4CC(OC)C(OC5CC(OC)C(OC6CC(OC)C(OC7CC(OC)C(OC8CC(OC)C(OC9OC(CO)C(O)C(O)C9O)C(C)O8)C(C)O7)C(C)O6)C(C)O5)C(C)O4)CCC32C)C2(O)CCC(C(C)=O)C12C (centres undefined),0.354% [at 12.4 µM]
11,CC1=CCC2C(C)(C)CCCC2(C)C1CC12OC1C(O)C(CO)=CC2O (centres undefined),-1.56%
12,O=C1OC(c2ccc(O)cc2)C(O)=C1Cc1ccccc1 (centres undefined),-17.6% [at 114 µM]
13,C/C=C(\C)C(=O)OC1C(C)C2(O)C3C=C(C)C(=O)C3CC(CO)=CC2C2C(C)(C)C12OC(C)=O (centres undefined),-4.5%
14,OC[C@H]1O[C@@H](Oc2cc(O)cc(-c3cc4ccc(O[C@@H]5O[C@H](CO)[C@@H](O)[C@H](O)[C@H]5O)cc4o3)c2)[C@H](O)[C@@H](O)[C@@H]1O,-3.85%
15,CC(=O)OC1C(CO)OC(O[C@H]2[C@H](OC(=O)[C@]34CCC(C)(C)C[C@H]3C3=CCC5[C@@]6(C)CC[C@H](O[C@@H]7O[C@H](C(=O)O)[C@@H](O)[C@H](O[C@@H]8OC[C@@H](O)[C@H](O)[C@H]8O)[C@H]7O[C@@H]7O[C@H](CO)[C@H](O)[C@H](O)[C@H]7O)[C@@](C)(C=O)C6CC[C@@]5(C)[C@]3(C)C[C@H]4O)O[C@H](C)[C@H](OC3OC(C)C(OC4OCC(O)C(O)C4O)C(O)C3O)[C@@H]2O)C(O)C1O (some centres undefined),4.08% [at 12.4 µM]
16,CCC(C)/C=C(C)/C=C/C(=O)C1CCC(O)C(C)(O)C1=O (centres undefined),-3.84% [at 114 µM]
17,CC1(C)CC[C@]2(C(=O)O[C@@H]3O[C@H](CO)[C@@H](O)[C@H](O)[C@H]3O)[C@H](O)C[C@]3(C)C(=CCC4[C@@]5(C)CC[C@H](O[C@@H]6OC[C@@H](O)[C@H](O)[C@H]6O)[C@@](C)(C(=O)O)C5CC[C@]43C)[C@@H]2C1 (some centres undefined),1.01% [at 30.2 µM]
18,C=C1C(=O)O[C@@H]2C[C@]3(C)[C@@H](CCC(C)=O)[C@@H]3C[C@H]12,2.23% [at 114 µM]
19,CC(=O)O[C@@H]1C[C@@H](C)[C@](O)(CCC2=CC(=O)OC2)[C@@]2(C)CCCC(C)(C)C12 (some centres undefined),2.32%
20,CC(C)=CCc1c(O)cc2oc3cc(C)cc(O)c3c2c1C,-2.61% [at 114 µM]

row,SMILES,"activity change, negative = inhibition"
1,CC(O)C(=O)/C=C/C=C/C(=O)OC1C=C2COC(=O)C2(O)C2(C)CCCC(C)(C)C12 (centres undefined),-5.7%
2,CC1=C2C[C@H]3OC(=O)[C@H](O)[C@@]4(O)[C@@H](C)[C@@H](O)[C@H](O)C([C@@]2(C)[C@H](O)[C@@H](O)C1)[C@@]34C (some centres undefined),-12.9%
3,CC(=O)NC1C(OC2CCC3(C)C(CCC4(C)C3CC=C3C5CC(C)(C)CCC5(C(=O)O)C(O)CC34C)C2(C)C)OC(CO)C(O)C1O (centres undefined),3.4% [at 30.2 µM]
4,CC(=O)OC1CC2C(C)(C)C(=O)C=CC2(C)C2CC(=O)C3=C(CCC3C3=CC(O)OC3=O)C12C (centres undefined),0.151%
5,CN1CCCC1Cc1c[nH]c2ccc(CCS(=O)(=O)c3ccccc3)cc12 (centres undefined),1.37% [at 114 µM]
6,CC(=O)O[C@@H]1C=C2[C@H](CC[C@@]3(C)[C@@]2(O)CC[C@H]2Cc4c([nH]c5ccccc45)[C@@]23C)O[C@@H]1C(C)(C)O,1.49%
7,C=C1CC2C3(C)C(O)CC(=O)C(C)(C)C3C(O)C(OC(C)=O)C2(C)C2C(=O)OC(C)(C(=O)OC)C(=O)C12C (centres undefined),-4.86%
8,C=C(C)C1Cc2c(ccc3c2OCC(c2ccc(O)cc2O)C3)O1 (centres undefined),-7.83%
9,COc1cc(O)c(C(=O)O)c(CCc2ccccc2)c1,-0.0599% [at 114 µM]
10,C/C=C/C=C/C=C/C(=O)O[C@@H]1C=C(CO)[C@](O)(CO)[C@@]2(C)CCCC(C)(C)[C@H]12,-0.583%
11,C=C(C)[C@H]1CC[C@]2(C(=O)O)CC[C@]3(C)C(CCC4[C@@]5(C)CCC(=O)C(C)(C)C5CC[C@]43C)C12 (some centres undefined),-12.1%
12,CCC(C)/C=C(C)/C=C/C1=CC2=CC(=O)C(C)(O)C(OC(C)=O)C2CO1 (centres undefined),12.3%
13,CC[C@@H]1C(=O)O[C@]23C=C[C@@H]4C(C(=O)OC)=CO[C@H](O[C@@H]12)[C@@H]43,2.76% [at 114 µM]
14,CC(CCO)CCC1C2(C)CCCC(C)(C)C2CC[C@@]1(C)O (some centres undefined),3.29%
15,CC1OC(OC2CCC3(C)C(CCC4(C)C3C=CC35OCC6(CCC(C)(C)CC63)CCC45C)C2(C)CO)C(OC2OC(CO)C(O)C(O)C2O)C(O)C1OC1OC(CO)C(O)C(O)C1O (centres undefined),-6.19% [at 30.2 µM]
16,C=C1C(=O)OC2CC(COC(=O)C(C)C)=C(C(C)CCCOC(C)=O)[C@@H](OC(C)=O)C12 (some centres undefined),3.31%
17,CC(=O)N[C@H]1[C@H](O[C@H]2CC[C@]3(C)C4CC=C5[C@@H]6CC(C)(C)CC[C@]6(C(=O)O)[C@H](O)C[C@@]5(C)[C@]4(C)CC[C@H]3C2(C)C)O[C@H](CO)[C@@H](O)[C@@H]1O (some centres undefined),3.68% [at 30.2 µM]
18,CC(NC(=O)[C@H](Cc1ccccc1)NC(=O)OCc1ccccc1)C(=O)CF (some centres undefined),2.64% [at 114 µM]
19,COC(=O)c1[nH]c(=O)c2ccccc2c1-c1ccc[nH]1,-4.31% [at 114 µM]
